Records with an inconclusive call do not appear. A call without a number means that no potency is given here. Active and inactive are the calls of the source. Calls come from the whole dose curve; as a rule, active = well fitted inhibition curve with a large enough effect; inconclusive = small, poorly fitted or top-dose-only effect; inactive = flat fitted curve, though single readings scatter.
What follows are compounds tested on CP250 (assay: qHTS profiling for inhibitors of Plasmodium falciparum proliferation (AID 504749; note: nearly all actives have a fitted effect of over 60% in size)). Settings: P. falciparum in erythrocytes, SYBR Green DNA, 72 h; series mostly up to 28.7 µM.
Summary of the method: (§1)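 P. falciparum-infected erythrocytes (0.3% parasitemia, 2.5% hematocrit final) were exposed to compounds for 72 h at 37 C in 5% CO2, then lysed with SYBR Green buffer overnight at room temperature; parasite DNA fluorescence was normalized to artemisinin and DMSO controls.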

**Q.** How did the Potency turn out when `CCCCCc1ccc(C)cc1O` was run?
**A.** The Potency was “inactive”.

**Q.** `C=CC(C)(O)CC/C=C(\C)CCC=C(C)C` (configuration not stated) was tested. Which Potency did it give?
**A.** Its Potency is “inactive”.

**Q.** For `Cc1ccc(S(=O)(=O)NCl)cc1`, which Potency is on record?
**A.** Its Potency is “inactive”.

**Q.** With `CN1c2c(nc(N)[nH]c2=O)NCC1CNc1ccc(C(=O)NC(CCC(=O)O)C(=O)O)cc1` (configuration not stated) as the compound, how does the Potency read?
**A.** Its Potency is “inactive”.

**Q.** For `NC(=O)[C@@H]1CCCN1C(=O)[C@H](Cc1cnc[nH]1)NC(=O)[C@@H]1CCC(=O)N1`, which Potency is on record?
**A.** Its Potency is “inactive”.

**Q.** Which Potency does the source give for `CN(C)CCOc1ccc(/C(=C(/CCCl)c2ccccc2)c2ccccc2)cc1` here?
**A.** The Potency was “inactive”.

**Q.** `CC1(O)CCC(C(C)(C)O)CC1` (configuration not stated) was tested. Which Potency did it give?
**A.** Its Potency is “inactive”.

**Q.** `COc1ccccc1N1CCN(CCCC(=O)c2ccc(F)cc2)CC1` was tested. Which Potency did it give?
**A.** The Potency was “inactive”.

**Q.** `CC(C)[C@@H](N)C(=O)O` was tested. Which Potency did it give?
**A.** Its Potency is “inactive”.

**Q.** `CN(C)c1ccc(C(=C2C=CC(=[N+](C)C)C=C2)c2c(O)c(S(=O)(=O)[O-])cc3cc(S(=O)(=O)O)ccc23)cc1` was tested. Which Potency did it give?
**A.** Its Potency is “inactive”.

**Q.** With `COc1cc(S(C)=O)ccc1-c1nc2ncccc2[nH]1` (configuration not stated) as the compound, how does the Potency read?
**A.** The Potency was “inactive”.

**Q.** Which Potency does the source give for `Oc1cc(O)cc(O)c1` here?
**A.** The Potency was “inactive”.

**Q.** With `N[C@H](CC(=O)O)C(=O)O` as the compound, how does the Potency read?
**A.** Its Potency is “inactive”.

**Q.** Which Potency does the source give for `C/C=C/C=C/C(=O)O` here?
**A.** Its Potency is “inactive”.

**Q.** Which Potency does the source give for `C=C(C)C1CC=C(C)CC1` (configuration not stated) here?
**A.** The Potency was “inactive”.

**Q.** `Nc1ncnc2c1ncn2[C@H]1CC[C@@H](CO)O1` was tested. Which Potency did it give?
**A.** The Potency was “inactive”.

**Q.** For `NCC[C@H](O)C(=O)N[C@@H]1C[C@H](N)[C@@H](O[C@H]2O[C@H](CN)CC[C@H]2N)[C@H](O)[C@H]1O[C@H]1O[C@H](CO)[C@@H](O)[C@H](N)[C@H]1O`, which Potency is on record?
**A.** Its Potency is “inactive”.

**Q.** How did the Potency turn out when `[O]=[Bi][O]C(=O)[O][Bi]=[O]` was run?
**A.** Its Potency is “inactive”.

**Q.** How did the Potency turn out when `Cc1c(Cl)cccc1Nc1ncccc1C(=O)O` was run?
**A.** The Potency was “inactive”.

**Q.** `CC1(C)S[C@@H]2[C@H](NC(=O)C3(N)CCCCC3)C(=O)N2[C@H]1C(=O)O` was tested. Which Potency did it give?
**A.** The Potency was “inactive”.

**Q.** Which Potency does the source give for `CCCCCCCCCCCC(=O)OCC(O)CO` (configuration not stated) here?
**A.** Its Potency is “inactive”.

**Q.** For `COc1ccc(C(=O)c2ccc(C)cc2)c(O)c1`, which Potency is on record?
**A.** Its Potency is “inactive”.

**Q.** How did the Potency turn out when `O=C1NCCN1c1ncc([N+](=O)[O-])s1` was run?
**A.** The Potency was “inactive”.

What follows are compounds tested on CP252 in the same assay as above. Settings: P. falciparum in erythrocytes, SYBR Green DNA, 72 h; series mostly up to 28.7 µM.
Summary of the method: as §1

**Q.** How did the Potency turn out when `CCCOC(=O)c1ccccc1O` was run?
**A.** Its Potency is “inactive”.

**Q.** Which Potency does the source give for `COc1cc2c(cc1OC)[C@@H](Cc1cc(OC)c(OC)c(OC)c1)[N+](C)(CCCOC(=O)CC/C=C/CCC(=O)OCCC[N+]1(C)CCc3cc(OC)c(OC)cc3[C@H]1Cc1cc(OC)c(OC)c(OC)c1)CC2` (some centres not stated) here?
**A.** The Potency was “inactive”.

**Q.** Which Potency does the source give for `OC[C@H]1O[C@@](CO)(O[C@H]2O[C@H](CO)[C@@H](O)[C@H](O)[C@H]2O)[C@@H](O)[C@@H]1O` here?
**A.** Its Potency is “inactive”.

**Q.** Which Potency does the source give for `CCC(Cc1c(I)cc(I)c(O)c1I)C(=O)O` (configuration not stated) here?
**A.** The Potency was “inactive”.

**Q.** How did the Potency turn out when `Nc1ncnc2c1ncn2CCOCP(=O)(O)O` was run?
**A.** Its Potency is “inactive”.

**Q.** Which Potency does the source give for `O=C(O)CCC/C=C\C[C@@H]1[C@@H](/C=C/[C@@H](O)COc2cccc(Cl)c2)[C@H](O)C[C@@H]1O` here?
**A.** The Potency was “inactive”.

**Q.** With `N=C(N)n1cccn1` as the compound, how does the Potency read?
**A.** Its Potency is “inactive”.

**Q.** With `CCSc1ccc2c(c1)N(CCCN1CCN(C)CC1)c1ccccc1S2` as the compound, how does the Potency read?
**A.** Its Potency is “inactive”.

**Q.** Which Potency does the source give for `CC(C)c1nc(N(C)S(C)(=O)=O)nc(-c2ccc(F)cc2)c1/C=C/C(O)CC(O)CC(=O)O` (configuration not stated) here?
**A.** Its Potency is “inactive”.

**Q.** `CCOC(C)OCC` was tested. Which Potency did it give?
**A.** The Potency was “inactive”.

**Q.** For `NCCN`, which Potency is on record?
**A.** Its Potency is “inactive”.

**Q.** `CC(CC=O)CCCC(C)(C)O` (configuration not stated) was tested. Which Potency did it give?
**A.** The Potency was “inactive”.

**Q.** `CC(C)(COP(=O)(O)OP(=O)(O)OC[C@H]1O[C@@H](n2cnc3c(N)ncnc32)[C@H](O)[C@@H]1OP(=O)(O)O)C(O)C(=O)NCCC(=O)NCCS` (some centres not stated) was tested. Which Potency did it give?
**A.** Its Potency is “inactive”.

**Q.** Which Potency does the source give for `O=C1c2ccccc2CN2C(=O)c3ccccc3CN12` here?
**A.** Its Potency is “inactive”.

**Q.** For `O=C1c2ccccc2C(=O)C1c1ccc(F)cc1`, which Potency is on record?
**A.** The Potency was “inactive”.

**Q.** `CNC(=O)C[C@@H](N)C(=O)N[C@@H](C(=O)N[C@@H]1C(=O)N2[C@@H]1SC(C)(C)[C@@H]2C(=O)O)c1ccc(O)cc1` was tested. Which Potency did it give?
**A.** Its Potency is “inactive”.

**Q.** `CCCCCc1ccc(C)cc1O` was tested. Which Potency did it give?
**A.** The Potency was “inactive”.

**Q.** How did the Potency turn out when `C=CC(C)(O)CC/C=C(\C)CCC=C(C)C` (configuration not stated) was run?
**A.** The Potency was “inactive”.

**Q.** Which Potency does the source give for `Cc1ccc(S(=O)(=O)NCl)cc1` here?
**A.** Its Potency is “inactive”.

**Q.** Which Potency does the source give for `CN1c2c(nc(N)[nH]c2=O)NCC1CNc1ccc(C(=O)NC(CCC(=O)O)C(=O)O)cc1` (configuration not stated) here?
**A.** Its Potency is “inactive”.

**Q.** Which Potency does the source give for `NC(=O)[C@@H]1CCCN1C(=O)[C@H](Cc1cnc[nH]1)NC(=O)[C@@H]1CCC(=O)N1` here?
**A.** The Potency was “inactive”.

**Q.** Which Potency does the source give for `CN(C)CCOc1ccc(/C(=C(/CCCl)c2ccccc2)c2ccccc2)cc1` here?
**A.** The Potency was “inactive”.

**Q.** How did the Potency turn out when `CC1(O)CCC(C(C)(C)O)CC1` (configuration not stated) was run?
**A.** The Potency was “inactive”.

**Q.** Which Potency does the source give for `COc1ccccc1N1CCN(CCCC(=O)c2ccc(F)cc2)CC1` here?
**A.** Its Potency is “inactive”.

**Q.** How did the Potency turn out when `CC(C)[C@@H](N)C(=O)O` was run?
**A.** The Potency was “inactive”.

**Q.** How did the Potency turn out when `CN(C)c1ccc(C(=C2C=CC(=[N+](C)C)C=C2)c2c(O)c(S(=O)(=O)[O-])cc3cc(S(=O)(=O)O)ccc23)cc1` was run?
**A.** The Potency was “inactive”.

**Q.** Which Potency does the source give for `COc1cc(S(C)=O)ccc1-c1nc2ncccc2[nH]1` (configuration not stated) here?
**A.** The Potency was “inactive”.

**Q.** `Oc1cc(O)cc(O)c1` was tested. Which Potency did it give?
**A.** The Potency was “inactive”.

**Q.** Which Potency does the source give for `N[C@H](CC(=O)O)C(=O)O` here?
**A.** The Potency was “inactive”.

**Q.** Which Potency does the source give for `C/C=C/C=C/C(=O)O` here?
**A.** The Potency was “inactive”.

**Q.** For `C=C(C)C1CC=C(C)CC1` (configuration not stated), which Potency is on record?
**A.** The Potency was “inactive”.

**Q.** How did the Potency turn out when `Nc1ncnc2c1ncn2[C@H]1CC[C@@H](CO)O1` was run?
**A.** Its Potency is “inactive”.

**Q.** With `NCC[C@H](O)C(=O)N[C@@H]1C[C@H](N)[C@@H](O[C@H]2O[C@H](CN)CC[C@H]2N)[C@H](O)[C@H]1O[C@H]1O[C@H](CO)[C@@H](O)[C@H](N)[C@H]1O` as the compound, how does the Potency read?
**A.** The Potency was “inactive”.

**Q.** Which Potency does the source give for `[O]=[Bi][O]C(=O)[O][Bi]=[O]` here?
**A.** Its Potency is “inactive”.

**Q.** `Cc1c(Cl)cccc1Nc1ncccc1C(=O)O` was tested. Which Potency did it give?
**A.** The Potency was “inactive”.

**Q.** `CC1(C)S[C@@H]2[C@H](NC(=O)C3(N)CCCCC3)C(=O)N2[C@H]1C(=O)O` was tested. Which Potency did it give?
**A.** The Potency was “inactive”.

**Q.** Which Potency does the source give for `CCCCCCCCCCCC(=O)OCC(O)CO` (configuration not stated) here?
**A.** Its Potency is “inactive”.

**Q.** Which Potency does the source give for `COc1ccc(C(=O)c2ccc(C)cc2)c(O)c1` here?
**A.** The Potency was “inactive”.

**Q.** How did the Potency turn out when `O=C1NCCN1c1ncc([N+](=O)[O-])s1` was run?
**A.** The Potency was “inactive”.
